PubChem BioAssay AID493192 (National Center for Advancing Translational Sciences (NCATS), 2011)
Inconclusive results are not listed. Active and inactive are the calls of the source. Calls come from the whole dose curve; as a rule, active = well fitted activation curve with a large enough effect; inconclusive = small, poorly fitted or top-dose-only effect; inactive = no such curve, though single readings can be large or run the other way.

Assay: qHTS Assay for Identifying a Potential Treatment of Ataxia-Telangiectasia: Hit Validation;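 note: phospho-KAP1 level by AlphaLISA as a proxy for ATM-like kinase activity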; for activity change, positive = activation: 0% is about no effect
Details: Ataxia-telangiectasia cell-based hit validation qHTS, in ATM-null A-T patient fibroblasts; series mostly up to 76.9 µM; activity change, positive = activation: at the top concentration
In short: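 hTERT-immortalized A-T patient fibroblasts (F2112) were dosed at up to 76.7 uM final for 60 min at 37C. After a further 30 min incubation, cells were lysed, and phospho-KAP1 was detected by AlphaLISA after 6 hr at 25C.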
Potency is the fitted concentration of half-maximal effect.

SMILES | activity change, positive = activation | Potency
C=C(C)n1c(=O)n(Cc2ccccc2C)c2ccccc21 | 12.2% (inactive) | 
COc1ccc(NS(=O)(=O)c2ccc(N3CC(O)=C(c4ccccc4)C3=N)cc2)cc1 | -5.56% (inactive) | 
O=C(NCCCN1CCOCC1)c1ccc2c(c1)N(Cc1cccc(F)c1)C(=O)c1ccccc1S2 |  | 7.33 µM (active)
O=C(Nc1cnn(C23CC4CC(CC(C4)C2)C3)c1)c1cnn2cccnc12 | -6.29% (inactive) | 
COc1ccccc1S(=O)(=O)Nc1ccc(-c2nnc3n2CCCCC3)cc1 | 2.78% (inactive) | 
CCn1c2ccccc2c2c3ncc4cccn4c3ccc21 |  | 46.3 µM (active)
Cc1[nH]c2c(C)cccc2c1CN1CCC(CO)(Cc2ccccc2)CC1 |  | 1.16 µM (active)
Cc1nc(SCC(=O)Nc2cc(C(N)=O)cc(C(N)=O)c2)c2c(C)c(C)sc2n1 | 1.61% (inactive) | 
CC1CCCC(C)N1C(=O)COC(=O)Cc1ccc(Cl)cc1 (configuration not stated) | -22% (inactive) | 
COc1ccc(CCNC(=O)C2CCN(S(=O)(=O)c3ccc(OC)c(OC)c3)CC2)cc1OC | 0.803% (inactive) | 
C=CCN1C(=O)/C(=C/C(=O)OC)S/C1=N\NC(=O)c1ccccc1 | 2.81% (inactive) | 
CCCN1CN(c2ccccc2)C(=S)N(c2ccccc2)C1 | 12.2% (inactive) | 
CC(=O)Nc1ccc(NC(=O)CSc2nnnn2-c2ccc(F)cc2)cc1 | 29.4% (inactive) | 
CC1CC(C)CN(S(=O)(=O)c2ccc(C(=O)NCCCn3ccnc3)cc2)C1 (configuration not stated) | -8.33% (inactive) | 
Cc1ccnc(NC(=O)c2ccccc2NC(=O)c2ccccc2)c1 | -23.6% (inactive) | 
COc1cccc(C(=O)NOCc2ccc(C)cc2)c1OC | -1.2% (inactive) | 
FC(F)(F)c1cccc(OCC2CNC(=S)O2)c1 (configuration not stated) | -6.83% (inactive) | 
c1ccc(CSc2nnc(-c3ccco3)n2Cc2ccco2)cc1 | 0.694% (inactive) | 
COc1ccc(C(=O)CSc2nc3ncccc3[nH]2)cc1OC | 1.61% (inactive) | 

SMILES | activity change, positive = activation | Potency
N#C/C(=C/c1ccc(F)cc1)C(N)=S | 21.9% (inactive) | 
CCN(CC)c1ccc2cc(-c3nc4ccccc4[nH]3)c(=O)oc2c1 | 5.9% (inactive) | 
Cc1ccc2c(c1)C(=O)CC(O)(C(F)(F)F)O2 (configuration not stated) | 0.694% (inactive) | 
N=c1ccn(Cc2ccc([N+](=O)[O-])cc2)cc1 | 9.64% (inactive) | 
COc1ccc(C(=O)/C=C/C(=O)N(CC(=O)NC2CCCCC2)Cc2ccccc2)c(O)c1 |  | 14.6 µM (active)
O=C(CCC(=O)c1ccc(F)cc1)Nc1cccc(Br)c1 | 14% (inactive) | 
CCN1CCN(CC(=O)Nc2ccc(C(C)=O)cc2)CC1 |  | 26 µM (active)
O=C1C2C3C=CC(CC3)C2C(=O)N1c1cccc(Br)c1 (configuration not stated) | -2.01% (inactive) | 
CC(C)(C)n1nc2c(c1NC(=O)C1CC(=O)N(c3ccc(Cl)cc3)C1)CS(=O)(=O)C2 (configuration not stated) | 3.47% (inactive) | 
O=C(Nc1ccccc1Oc1ccccc1)c1cccs1 |  | 41.2 µM (active)
S=c1[nH]nc(COc2ccccc2)n1/N=C/c1ccccc1Cl | -13.3% (inactive) | 
CCN1CCN(c2oc(COc3ccc(Cl)cc3)nc2C#N)CC1 | -10% (inactive) | 
COc1ccc(NC(=O)C2CC2)cc1OC1CCCC1 | -1.74% (inactive) | 
COc1ccc(C(=O)N2CCCC2(C#N)c2ccccc2)cc1[N+](=O)[O-] (configuration not stated) | 19.4% (inactive) | 
Cc1oc2ccc(OCc3ccc(Br)cc3)cc2c1C(=O)O | -13.3% (inactive) | 
Cn1cc(/C=N/NC(N)=S)c2ccccc21 | -7.64% (inactive) | 
COc1ccc(N(CCC#N)C(=O)/C(C#N)=C\c2cccs2)cc1 | -3.5% (inactive) | 
Clc1cccc(CN2CCC(Cc3ccccc3)CC2)c1 |  | 13 µM (active)
